Pf Dd2 growth: Plasmodium falciparum Dd2 growth inhibition. Potency, µM (titrated, usually from 28.9 µM), for the others: at the highest dose activity, negative = inhibition, most hits filed as inhibitors. P. falciparum Dd2 growth, SYBR Green, 72 h. 120,000 tested, 4.3% active. AID 1347417; active means well fitted inhibition curve with a large enough effect;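 further: plate controls were DMSO vehicle for no effect and reference drug for full effect; nearly all actives have a fitted effect of over 65% in size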
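Readout: SYBR Green fluorescence, 485 nm excitation, 535 nm emission, after ~16 h lysis at 37C. Before that, Dd2-infected red cells (2.5% hematocrit) grew 72 h with compound, 29 uM top final concentration.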
An asterisk follows results filed as active; i = inactive; [ ] = dose if it differs, or a comment. The entries come from a sample that favours hits as a whole. Potency means the concentration at half of the fitted maximal effect.

SMILES	Pf Dd2 growth
Cc1nc(C(=O)N2CC(F)(F)C[C@H]2c2nc(C3CC3)no2)co1	13%
COCCCNC(=O)CSC1=Nc2ccccc2C2=NC(CCC(=O)NCc3ccc(OC)cc3)C(=O)N12 (stereo not drawn)	13%
Cc1cc(C)cc(N2C(=O)CCSC23C(=O)N(Cc2ccccc2)c2ccccc23)c1 (stereo not drawn)	i
CS(=O)(=O)N1CCCN(C(=O)c2ccncc2)CCNC(=O)CC1c1ccccc1 (stereo not drawn)	-16%
O=C1NC2(CCN(Cc3ccc(OC(F)(F)F)cc3)CC2)COc2ccccc21	2.2µM*
O=C(NCCN1CCCC1)C1CCN(c2cnn(CC3CC3)c(=O)c2)C1 (stereo not drawn)	26%
CCO[C@H]1CN(C(=O)CCNC(=O)c2cccc(OC)c2)C[C@@H]1O	-6%
COCc1nc2ccccc2n1CCOc1cccc(C)c1	22%
C[S+](=O)([O-])N1CC2(CCCN2CC2CCCCC2)Cc2ccccc21 (stereo not drawn)	8.9µM*
COc1ccc(OC)c(C(=O)CN2C(=O)N(c3cc(C)cc(C)c3)S(=O)(=O)c3ccccc32)c1	10µM*
COCC(=O)N[C@H]1C[C@@H](CO)N(Cc2cc(F)ccc2F)C1	-7%
Cc1nc2c(c(-c3ccc(O)cc3)n1)CN(C(=O)C1CCCC1)CC2	i
CN(C)S(=O)(=O)N1CCCN(S(=O)(=O)c2ccccc2)CCC(=O)NCC1	-2%
OCc1ccc(CN2Cc3[nH]cnc3C[C@H]2c2nc(-c3ccncc3)no2)o1	14µM*
COc1c(C)cccc1C(=O)Nc1ccc(-c2nc3ccccc3s2)c(Cl)c1	126%[5.79 µM]
COc1ccc(-n2ccnc2CN2CCOC(c3cccnc3)C2)cc1 (stereo not drawn)	-13%
CCCCn1c(C(C)NC(=O)c2ccccc2)nc2ccccc21 (stereo not drawn)	i
C=Cc1cccc(CN2CCCC3(CCNC3)C2)c1 (stereo not drawn)	10µM*
O=C(Cc1c[nH]c2ncc(-c3ccccc3F)cc12)NCc1cccnc1	-2%[44.1 µM]
Cc1nn2c(c1-c1ccccc1C(N)=O)N(C(=O)c1ccccc1)CCC2	1%[44.1 µM]
COc1ccc(CCc2nc3nccc(-c4cccnc4)n3n2)cc1	-30%
CCOc1ccc(-c2csc3ncnc(Nc4cccc(O)c4)c23)cc1	10µM*
c1ccc(CN2CCn3c(nnc3-c3cccnc3)C2)cc1	-8%[44.1 µM]
COC(=O)[C@H](NC(=O)[C@@H]1[C@@H](NC(=O)Nc2cccc(SC)c2)CCN1C(=O)C=C(C)C)C(C)C	-29%
CC(C)NC(=O)c1nc(-c2cc(Cl)cc(Cl)c2)c2ccccn12	-14%
SMILES	Pf Dd2 growth
COc1ccc(C(=O)N[C@@H]2CN(C(=O)Nc3ccc(OC(F)(F)F)cc3)CCC[C@H]2O)cc1	5µM*
CC1Oc2ccc(NC(=O)Cc3ccc(F)cc3)cc2CN(Cc2ccc(Cl)cc2)C1=O (stereo not drawn)	10µM*
O=C(Cc1c[nH]c2ncc(-c3ccc(F)c(Cl)c3)cc12)NCc1cccnc1	4.5µM*
CC(=O)N1CC2(CCN(C(=O)c3ccc(C)s3)CC2)CC1C(=O)O (stereo not drawn)	-15%
Cc1ccc(N2Cc3c(ncnc3N3CCN(C)CC3)N(C)CC2=O)cc1	-23%
CN(Cc1ccccc1)C(=O)c1ccnc(-c2nnc3ccc(Nc4ccccc4)nn23)c1	-22%[44.1 µM]
CCCCN1C(=O)c2ccccc2C(C(=O)Nc2nc(C)cs2)C12CCCC2 (stereo not drawn)	5µM*
COc1ccc(CNC(=O)Cc2c(C)c3cc4c(C)coc4cc3oc2=O)cc1OC	i
CCOc1ccc(-n2c(SCC(=O)NC3CCCCC3)nc3c([nH]c4ccccc43)c2=O)cc1	-15%
O=C(CCc1ccccc1)N(Cc1cccnc1)c1nc2c(F)cccc2s1	i
COc1cccc(-n2c(SCC(=O)c3ccccc3)nc3c([nH]c4ccccc43)c2=O)c1	8%
O=C1NCCCCCCN(C(=O)c2ccco2)[C@H]2CCCC[C@@H]12	-1%
Cc1ccc(NS(=O)(=O)c2ccccc2)c(=O)n1CC(=O)N1CCN(CC(C)C)CC1	-17%
O=C(c1ccco1)N1CCN(c2cc(-c3cccs3)[nH]n2)CC1	i
Cc1cc(C)c([S+](=O)([O-])c2nnn3c2nc(N2CCOCC2)c2ccccc23)c(C)c1	8.9µM*
O=C(N[C@H]1CCN2C(=O)N(c3ccc(F)c(Cl)c3)C(=O)[C@@H]2C1)c1cccs1	i
Cc1ccc(-n2c3c(c(=O)[nH]c2=O)C(NS(=O)(=O)c2ccc(Cl)cc2)(C(F)(F)F)C(=O)N3)cc1 (stereo not drawn)	8.9µM*
Cc1nnc([C@H]2CCN(Cc3cc4ccccc4o3)C2)o1	i
CC(C)C(=O)NC[C@H]1O[C@H](Cc2cc(CN3CCCCC3)on2)CC[C@@H]1O	-9%[44.1 µM]
CCOC(=O)c1cnc2c(C)cc(C)cc2c1NCCN1CCOCC1	20%
CCc1ccc(NC(=O)N2CCc3c(c4ccccc4n3C)C2)cc1	i
COc1cc(Cl)ccc1C(=O)N1CCC(Cc2nc(C(C)C)no2)CC1	22%
CCN(CC(C)(C)C)C(=O)CC1COc2ccc(C(=O)N(C)C)cc2N1C (stereo not drawn)	-13%
CCn1cc(-c2cc3c(cn2)CN(Cc2cccnc2)CCN3)cn1	20%[44.1 µM]
CCc1ccc(C(=O)NCc2nnc3cc(-c4nc(C)no4)ccn23)cc1	i
SMILES	Pf Dd2 growth
CCCNC(=O)O[C@@H]1CC[C@]2(C)[C@H](CC[C@@H](O)[C@H]2CC(=O)N2CCCC2)[C@]1(C)CO	0%[44.1 µM]
CCOC(=O)C1CCN(C(=O)Cn2ncc3c([nH]c4ccc(C)cc43)c2=O)CC1	63%
COCCC(=O)NC[C@@H]1C=C(C)[C@H](CC(=O)N(C)Cc2cccnc2)C[C@H]1C(C)C	3%[44.1 µM]
Cc1cnc(C2CC2)n1CCNC(=O)CN1CCOCC1	10%
O=C(Cc1ccc(Br)cc1)N1CCCN(c2cc(-c3ccc(F)cc3)[nH]n2)CC1	-18%
Cc1cc(C)c2c(-n3cccc3)c(C(=O)NCC(C)c3ccccc3)sc2n1 (stereo not drawn)	-19%
CCOc1ccc(NC(=O)N2CCc3cc(OC)c(OC)cc3C2CNC(C)=O)cc1 (stereo not drawn)	i
COc1ccc(-c2nnc3ccc(N4CCc5ccccc5CC4)nn23)nc1	i
CCOc1ccc(NC(=O)Cn2c(C)cc3nc4n(c(=O)c32)CCCCC4)cc1	-12%
COc1cccc(C(=O)N2CCC3(CC2)OCC(C(=O)NC(C)C)N3C(=O)c2ccc(F)cc2)c1 (stereo not drawn)	-26%
COc1ccc(NC(=O)c2cccc(N3CCCS3(=O)=O)c2)cc1	10%
COc1cc(OC)cc(N2C(=O)N(CC(=O)c3ccc(F)cc3)c3ccccc3S2(=O)=O)c1	8.9µM*
CCOC(=O)c1c(NC(=O)c2ccc(S(=O)(=O)N3CCC(C)CC3)cc2)sc2c1CCN(C)C2	8.9µM*
CC(C)(C)c1ccc2c(c1)N(CC(=O)NCCCN1CCN(c3ccccc3F)CC1)C(=O)CO2	0%
Cc1ccc2nc(-c3ccc(NC(=O)COc4ccc(Br)cc4Br)cc3)sc2c1	i
CCC(=O)N1CCc2sc(C(=O)NCc3ccc(C)cc3)cc2C1	i
CCOC(=O)c1ccc(Nc2nc3nonc3nc2Nc2cccc(C)c2C)cc1	1.1µM*
